Where “and” joins values, the source holds several entries; their conditions need not be identical. Equal entries are not always repeated. A structure can be active in one record and inactive in another. Calls of active or inactive are those of the source. How the source made its calls: active means hit-call score of the fitted dose curve at least 0.9, where 1 is the maximum; inactive means score below 0.9.

The nature of the test: ATG_TCF_b_cat_CIS: Attagene CIS-FACTORIAL HepG2 Assay for human T-Cell-Factor with beta-catenin (TCF/b-cat) (AID 2282965). The following applies: HepG2 TCF/beta-catenin cis-reporter transcription, actives raise or lower the signal. As to the method: ATG_CIS is a cell-based, multiplexed-readout assay that uses HepG2, a human liver cell line, with measurements taken at 24 hours after chemical dosing in a 24-well plate.ATG_TCF_b_cat_CIS is one of 52 assay component(s) measured or calculated from the ATG_CIS assay. It is designed to make measurements of mRNA induction, a form of inducible reporter, as detected with fluorescence intensity signals by Reverse transcription polymerase chain reaction (RT-PCR) and Capillary electrophoresis technology.Data from the assay component ATG_TCF_b_cat_CIS was analyzed into 1 assay endpoint. This assay endpoint, ATG_TCF_b_cat_CIS, was analyzed with bidirectional fitting relative to DMSO as the negative control and baseline of activity. Using a type of inducible reporter, measures of mRNA for gain or loss-of-signal activity can be used to understand the reporter gene at the transcription factor-level as they relate to the gene TCF7 and TCF7L2 and LEF1 and TCF7L1. Furthermore, this assay endpoint can be referred to as a primary readout, because this assay has produced multiple assay endpoints where this one serves a reporter gene function. To generalize the intended target to other relatable targets, this assay endpoint is annotated to the dna binding intended target family, where the subfamily is HMG box protein.
Human liver HepG2 cells are transiently transfected with multiple reporter transcription units (MRTUs) in 6-well plates using FuGene 6 reagent (Roche; 3 ml FuGene/1 mg DNA). The MRTU constructs are regulated by a cis-regulating element (promoter). […] A major difference between the CIS and TRANS system is that in CIS activities of endogenous TFs are measured, whereas the TRANS assay evaluates changes in activities of exogenous, chimeric NR-Gal4 proteins. […] At the end of 24 hour incubation, total RNA was isolated using TriZol reagent (Invitrogen). The isolated RNA is then reverse-transcribed using oligo(dT) primer and Mo-MLV reverse transcriptase (Invitrogen) with DNAse I (Ambion) treatment for 30 min. The one-tenth of the produced cDNA was amplified by PCR using Taq DNA polymerase (Invitrogen) and two reporter sequence-specific primers. The PCR products were fluorescently labeled by primer extension with 6-arboxyfluorescein (6-FAM) 5'-labeled reporter sequence-specific primer (2 min at 95 C, 20 s at 68 C and 10 min at 72 C) and these products were digested with 5U of HpaI (New England Biolabs) for 2h at 37 C. The fragments were purified using Qiaquick PCR columns (Qiagen), analyzed on an ABI 3130xL genetic analyzer (Applied Biosystems) with peak positions identified by using a set of X-rhodamine (ROX)-labeled MapMarker1000 molecular weight standards (BioVentures). The raw capillary electrophoresis data was processed using Attagraph software (Attagene).
With `CCCCN(C)C`, the result was inactive.
The same measure, in the same setting: the value for `c1ccc(CNc2ncnc3c2ncn3C2CCCCO2)cc1` (stereo not given) was “inactive”; that for `OCC(F)(F)C(F)(F)C(F)(F)C(F)(F)C(F)(F)C(F)(F)C(F)(F)C(F)(F)C(F)(F)C(F)(F)C(F)(F)F` was “inactive”.
On the same count and under the same terms, the value for `CCc1ccccc1O` was “inactive”; that for `CCCCc1ccc2ccccc2c1S(=O)(=O)O` was “inactive”; that for `Oc1c(Cl)cc(Cl)cc1Sc1cc(Cl)cc(Cl)c1O` was “inactive”.
Still for that read-out and setting: the value for `NCCN` was “inactive”; that for `COC(=O)C(F)(F)C(F)(F)C(F)(F)F` was “inactive”.
Regarding `FC(F)=C(F)C(F)(F)C(F)(F)C(F)(F)C(F)F`, the call was inactive.
Still for that read-out and setting: the value for `CCC(=O)C=Cc1ccc(OC)cc1` was “inactive”; that for `O=P(O)(O)CCC(F)(F)C(F)(F)C(F)(F)C(F)(F)C(F)(F)C(F)(F)F` was “inactive”.
In general, AC50 refers to the concentration giving half of the maximal activity seen. In the case of `NC(=NCCCCCCN=C(N)/N=C(\N)Nc1ccc(Cl)cc1)/N=C(\N)Nc1ccc(Cl)cc1`, the half-maximal activity concentration (AC50) is 23 µM (active) and 25.4 µM (active); the compound was called inactive.
In the case of `CC(C)(C)c1ccc(O)c(O)c1`, the result was inactive.
For the compound `CCC(C)c1ccccc1O` (stereo not given), the compound was classed as inactive and the concentration at half-maximal activity (AC50) was 164 µM (active).
With `O=C1c2ccc(O)c(O)c2C(=O)c2c(O)ccc(O)c21`, the call was inactive.
Consider `Clc1ccc(Nc2nnc(Cc3ccncc3)c3ccccc23)cc1`, for which the AC50 is 11 µM (active).
With `Clc1ccc2c(Cl)ccnc2c1`, the compound was called inactive.
As for `N=C(N)c1ccc(OCCCCCOc2ccc(C(=N)N)cc2)cc1`, the AC50 was 36.6 µM (active).
`NNC(=O)CCCCC(=O)NN`: the compound was called inactive.
The same measure, in the same setting: the value for `Nc1ccc(O)c(C(=O)O)c1` was “inactive”; that for `CCCCCCCCCCCC[N+](C)(C)Cc1ccccc1` was “inactive”; that for `Cc1ccc(C)c(S(=O)(=O)O)c1` was “inactive”.
For the compound `Cc1ccc(N=Nc2c(O)ccc3ccccc23)c(C)c1`, the outcome was inactive.
Still for that read-out and setting: the value for `O=C(NCc1ncc(C(F)(F)F)cc1Cl)c1c(Cl)cccc1Cl` was “inactive”; that for `CCCCCCCCCCCCOC(=O)c1cc(O)c(O)c(O)c1` was “inactive”; that for `O=C1C=CC(=O)N1c1cccc(N2C(=O)C=CC2=O)c1` was “inactive”.
The same measure, in the same setting: the value for `CC1CCC(CO)CC1` (stereo not given) was “inactive”.
The same measure, in the same setting: the value for `O=C(c1cc(O)c(O)c(O)c1)c1ccc(O)c(O)c1O` was “inactive”; that for `CCCCCCCCC(C)=O` was “inactive”.
Turning to `FC1(F)C=CC(F)(F)C1(F)F`, the outcome was inactive.
With `Cc1ccc2ccc3ccc(C)cc3c2c1`, the call was inactive.
The same measure, in the same setting: the value for `O=C(O)CCC(F)(F)C(F)(F)C(F)(F)C(F)(F)C(F)(F)F` was “inactive”.
For `CS(=O)(=O)c1ccc([C@@H](CC2CCCC2)C(=O)Nc2cnccn2)cc1Cl`, the half-maximal activity concentration (AC50) was 50.6 µM (active).
Consider `CC(C)C=O`, for which the result was inactive.
The same measure, in the same setting: the value for `O=S(=O)(O)C(F)(F)C(F)(F)C(F)(F)C(F)(F)C(F)(F)C(F)(F)C(F)(F)C(F)(F)C(F)(F)C(F)(F)F` was “inactive”.
Take `Cc1cc(=O)oc2cc(O)ccc12`: the compound was classed as inactive.
The same measure, in the same setting: as for `O=C(CC(=O)C(F)(F)C(F)(F)C(F)(F)F)c1cccs1`, the entry is “inactive”; as for `CC(=O)Nc1ccc(S(N)(=O)=O)cc1`, “inactive”.

These data come from PubChem BioAssay (EPA / NIEHS).
